Some test systems named below: NCI-H23 lung; NCI-H226 lung; NCI-H322M lung; HOP-62 NSCLC; NCI-H460 lung; HOP-92 NSCLC; NCI-H522 lung; A549/ATCC NSCLC; 786-0 renal; COLO 205 colon.
What all share (test): NCI-60 one-dose screen, 48 h (100 = growth as untreated, 0 = no growth, -100 = all killed)
Common to all, as to conditions: 10 µM unless noted

The panel holds about 83,000 compounds, 20% with a hit somewhere; the sample as a whole holds those more often.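 Activity criterion: percent growth below 10, measured after cells in 96-well plates were exposed to a single compound concentration for 48 hours.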 A number with no mark means an inactive call. Activity calls are given as the source filed them.

As to `N#Cc1c(-c2ccccc2)cc(-c2ccc(Nc3nc(Nc4ccc(Cl)cc4)nc(Nc4ccc(Cl)cc4)n3)cc2)nc1N`, the growth was 39.2% in the assay with NCI-H23 lung; -23.4% (active) in the assay on NCI-H226 lung; 87% in the assay with NCI-H322M lung; 99% in the assay with HOP-62 NSCLC; 48.2% with NCI-H460 lung; -72.5% (active) in the assay with HOP-92 NSCLC. Further, the growth is 80.7% in the assay with NCI-H522 lung, 28.8% in the assay with A549/ATCC NSCLC, 46.7% with 786-0 renal and -25.3% (active) in the assay with COLO 205 colon.
Turning to `Fc1cnccc1C1CC(c2ccc(N3CCNCC3)cc2)=NN1` (stereo not given), the growth is 83.8% with NCI-H23 lung; 82.9% in the assay on NCI-H226 lung; 89.3% in the assay with NCI-H322M lung; 83.2% with HOP-62 NSCLC; 94.9% in the assay with NCI-H460 lung; 72.4% in the assay with HOP-92 NSCLC. The growth in the assay on NCI-H522 lung was 81.9%; with A549/ATCC NSCLC, 76.2%; in the assay on 786-0 renal, 111%; in the assay on COLO 205 colon, 95.7%.
In the case of `O=C(Nc1ccc(OS(=O)(=O)c2ccc(F)cc2)cc1)C1CCCCCC1`, the growth in the assay on NCI-H23 lung is 83.6%; with NCI-H226 lung, 94.3%; with NCI-H322M lung it was 106%; in the assay on HOP-62 NSCLC it was 98.6%; in the assay with NCI-H460 lung it was 95.5%; with HOP-92 NSCLC, 83.4%. Also, the growth was 81.2% in the assay with NCI-H522 lung, 92.5% in the assay on A549/ATCC NSCLC, 96.6% with 786-0 renal and 64.6% with COLO 205 colon.
As for `COc1ccc(/C=C(\C#N)n2nnc3cc(Cl)ccc32)cc1`, the growth with NCI-H23 lung is 8.62% (active); in the assay with NCI-H226 lung it was 12.8%; in the assay with NCI-H322M lung it was 6.1% (active); in the assay with HOP-62 NSCLC it was 40.8%; in the assay with NCI-H460 lung it was 1.99% (active); in the assay with HOP-92 NSCLC, -2.3% (active). The growth with NCI-H522 lung was -15.7% (active); in the assay on A549/ATCC NSCLC it was 14.4%; in the assay on 786-0 renal, -16.7% (active); with COLO 205 colon, -13.2% (active).
As to `CCn1cc(C(=O)NNC(=S)Nc2ccc(C)cc2)c(=O)c2ccc(C)nc21`, the growth in the assay with NCI-H23 lung is 102%; in the assay with NCI-H226 lung, 90.1%; in the assay with NCI-H322M lung it was 80.4%; in the assay with HOP-62 NSCLC it was 108%; with NCI-H460 lung, 101%; in the assay with HOP-92 NSCLC it was 95.1%. For the same molecule, the growth in the assay with NCI-H522 lung is 97.3%; in the assay with A549/ATCC NSCLC it was 91.6%; with 786-0 renal, 102%; in the assay with COLO 205 colon, 116%.
`O=[N+]([O-])c1ccc(O)cc1Br`: the growth is 95.1% in the assay with NCI-H23 lung; 93.2% with NCI-H226 lung; 105% with NCI-H322M lung; 92.4% in the assay on HOP-62 NSCLC; 104% in the assay on NCI-H460 lung; 44.8% in the assay on HOP-92 NSCLC. Moreover, the growth was 90.7% in the assay on NCI-H522 lung, 103% in the assay with A549/ATCC NSCLC, 99.8% in the assay on 786-0 renal and 108% with COLO 205 colon.
For the molecule `CCCCCCCCCCC(CN(CC)CC)C(O)c1ccccc1` (stereo not given), the growth with NCI-H23 lung is 38%; in the assay with NCI-H226 lung, 15.4%; with NCI-H322M lung, 80.3%; in the assay on HOP-62 NSCLC it was 53.4%; in the assay with NCI-H460 lung, 21.7%; with HOP-92 NSCLC, -1.6% (active). Also, the growth in the assay on NCI-H522 lung is -14.4% (active); with A549/ATCC NSCLC, 54.7%; with 786-0 renal, 49.1%; in the assay on COLO 205 colon it was -42.6% (active).
As to `CCNCCNc1cc(C2CCCCC2)c(C#N)c2nc3ccccc3n12`, the growth with NCI-H23 lung is 44.7%; in the assay with NCI-H226 lung, 15.3%; with NCI-H322M lung, -3.13% (active); with HOP-62 NSCLC, 16.1%; with NCI-H460 lung, -23.4% (active); in the assay with HOP-92 NSCLC it was -24.5% (active). Also, the growth in the assay on NCI-H522 lung was -9.52% (active); in the assay with A549/ATCC NSCLC, 3.05% (active); in the assay on 786-0 renal it was 4.62% (active); in the assay on COLO 205 colon it was -52.8% (active).
Take `O=C(CSc1nc2sc3c(c2c(=O)n1-c1ccccc1)CCCCC3)N/N=C/c1cccc([N+](=O)[O-])c1`: the growth in the assay on NCI-H23 lung was 54.4%; in the assay on NCI-H226 lung, 94.4%; in the assay on NCI-H322M lung it was 79%; in the assay with HOP-62 NSCLC, 53%; in the assay on NCI-H460 lung it was 19.6%; in the assay with HOP-92 NSCLC it was 73.2%. Besides, the growth was 53.5% in the assay with NCI-H522 lung, 27.8% with A549/ATCC NSCLC, 80.7% in the assay with 786-0 renal and 89.1% in the assay with COLO 205 colon.
With `NC(=O)c1cccc(-n2ccc3cc(NC(=O)c4ccc(N5CCOCC5)c(C(F)(F)F)c4)ccc32)n1`, the growth is 77.5% in the assay with NCI-H23 lung; 66.3% with NCI-H226 lung; 57.1% in the assay on NCI-H322M lung; 44.5% in the assay with HOP-62 NSCLC; 43.8% with NCI-H460 lung; 66.8% with HOP-92 NSCLC. The growth in the assay with NCI-H522 lung is 58.9%; in the assay on A549/ATCC NSCLC it was 42.7%; in the assay on 786-0 renal, 19.1%; with COLO 205 colon, 34.4%.
Turning to `O=C(Nc1nc2ccccc2s1)c1ccc(F)cc1`, the growth is 89.9% with NCI-H23 lung; 92.7% in the assay on NCI-H226 lung; 92.5% in the assay with NCI-H322M lung; 106% in the assay with HOP-62 NSCLC; 69.2% in the assay on NCI-H460 lung; 78.7% in the assay on HOP-92 NSCLC. For the same molecule, the growth in the assay on NCI-H522 lung was 92.2%; in the assay on A549/ATCC NSCLC it was 98.4%; in the assay on 786-0 renal it was 108%; in the assay with COLO 205 colon it was 118%.
As for `Nc1ncnc2c1c(-c1cccc(Cl)c1)nn2CC(=O)N1CCOCC1`, the growth was 97.5% with NCI-H23 lung; 93% in the assay on NCI-H226 lung; 102% in the assay on NCI-H322M lung; 109% with HOP-62 NSCLC; 107% in the assay with NCI-H460 lung; 105% with HOP-92 NSCLC. Further, the growth was 102% in the assay on NCI-H522 lung, 99.9% in the assay with A549/ATCC NSCLC, 94.8% in the assay on 786-0 renal and 116% in the assay on COLO 205 colon.
Consider `COC(=O)c1cc(N=C2NC(=O)/C(=C/C=C/c3ccccc3)S2)ccc1O`, for which the growth in the assay on NCI-H23 lung was 37.2%; in the assay with NCI-H226 lung it was 37.5%; in the assay with NCI-H322M lung it was 47.2%; in the assay with HOP-62 NSCLC, 44.5%; with NCI-H460 lung, 12.1%; in the assay with HOP-92 NSCLC it was 34.3%. For the same molecule, the growth in the assay with NCI-H522 lung is 19.4%; with A549/ATCC NSCLC, 30.8%; in the assay with 786-0 renal it was 20.4%; with COLO 205 colon it was 9.95% (active).

The values are drawn from PubChem BioAssay (NCI).
